Compound activity from PubChem.
TRb SRC2 PPI = inhibitors of human thyroid hormone receptor beta-SRC2 interaction; TRbeta-SRC2 peptide binding, fluorescence polarization; receptor liganded with 1 µM T3; Potency, µM (highest dose often 106 µM), usual class: inhibitors; 0.065% of 280,000 active; AID 1469; further: nearly all actives have a fitted effect of over 50% in size
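Fluorescence polarization of 20 nM Texas Red SRC2 peptide (20-aa NR interaction domain) bound to 0.6 uM human TRb ligand-binding domain, with 1 uM T3, after 5 hr at ambient temperature; inhibition seen as decreased polarization.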
TexasRed fluor = alters Texas Red total fluorescence, flagging assay interference; TRb/SRC2 Texas Red total fluorescence interference; Potency, µM (doses to about 106 µM); 0.29% of 280,000 active; AID 1479; active means well fitted curve in either direction with a large enough effect; inconclusive means small, poorly fitted or top-dose-only effect
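Flags fluorescent or light-absorbing compounds by total fluorescence, S + 2P, at 555 nm excitation and 632 nm emission. Mixture: 20 nM Texas Red SRC2 peptide, 0.6 uM human TRb LBD, 1 uM T3, 5% DMSO; compound exposure 5 h at ambient temperature.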
Tau fibril ThT = inhibitors of human tau fibril formation, thioflavin T binding; P10636; recombinant tau K18 P301L, heparin-induced fibrillization, ThT fluorescence; Potency, µM (top dose mostly 57.4 µM), actives largely listed as inhibitors; 2.1% of 270,000 active; further: nearly all actives have a fitted effect of over 55% in size
Target sequence (P10636 561-689 P618L limits assumed): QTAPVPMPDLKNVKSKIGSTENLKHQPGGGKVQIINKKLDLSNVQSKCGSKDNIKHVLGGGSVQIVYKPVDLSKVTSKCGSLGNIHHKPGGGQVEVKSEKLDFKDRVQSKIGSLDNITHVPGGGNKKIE
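Tau K18 P301L fragment (15 uM unlabeled plus 0.24 uM Alexa 594-labeled) in 100 mM sodium acetate pH 7 with compound, fibrillization induced by 20 uM heparin for 6 hr at 37 C. Thioflavin T (30 uM) added, fluorescence read after 1 hr (ex 450, em 510 nm).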
Tau fluor counter = counter-screen for tau fibril formation inhibitors. AID 1463. 0.93% of 280,000 active. tau K18 P301L Alexa594 fluorescence, heparin fibrillization. Potency, µM (top dose mostly 57.7 µM); further: nearly all actives have a fitted effect of over 55% in size
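Human tau K18 P301L (15 uM unlabeled, 0.24 uM Alexa 594-labeled) in 100 mM sodium acetate pH 7 with 20 uM heparin, 6 hr at 37 C. ThT 30 uM added, 1 hr ambient; Alexa 594 FP and total fluorescence read at 555/632 nm.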
JMJD2E inh = inhibitors of human JMJD2E histone demethylase; JMJD2E catalytic domain, FDH-coupled NADH fluorescence (FDH is formaldehyde dehydrogenase); Potency, µM (series often up to 57.1 µM), actives largely listed as inhibitors; 1.6% of 230,000 active; AID 2147; active means well fitted inhibition curve with a large enough effect, not every such curve was filed as active; inconclusive means small, poorly fitted or top-dose-only effect, or another doubt; inactive means no such curve, though single readings can be large or run the other way; further: nearly all actives have a fitted effect of over 50% in size
Target sequence (B2RXH2 1-337 limits assumed): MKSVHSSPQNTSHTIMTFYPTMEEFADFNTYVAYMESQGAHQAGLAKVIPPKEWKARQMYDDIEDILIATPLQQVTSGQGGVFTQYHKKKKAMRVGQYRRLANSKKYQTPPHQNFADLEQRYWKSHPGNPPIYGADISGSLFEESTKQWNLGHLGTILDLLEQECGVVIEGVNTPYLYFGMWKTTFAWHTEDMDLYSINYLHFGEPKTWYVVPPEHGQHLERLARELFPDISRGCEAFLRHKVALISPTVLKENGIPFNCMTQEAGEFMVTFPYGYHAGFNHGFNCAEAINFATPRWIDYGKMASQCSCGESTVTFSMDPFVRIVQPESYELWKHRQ
Tau fibril FP = inhibitors of human tau fibril formation; 0.39% of 280,000 active; K18 P301L tau heparin fibrillization, Alexa594 FP, 6 h; Potency, µM (titrated, usually from 57.7 µM), actives largely listed as inhibitors; AID 1468; further: nearly all actives have a fitted effect of over 55% in size
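Heparin (20 uM) drove fibril formation of recombinant tau K18 P301L, 15 uM unlabeled with 0.24 uM Alexa 594 label, for 6 hr at 37 C in 100 mM sodium acetate pH 7. Fluorescence polarization (555/632 nm) read 1 hr after 30 uM ThT.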
A number is an active result; 0 = inactive; ? = inconclusive; - = not tested or not shown; [ ] = another dose, or the depositor's remark. An excerpt weighted towards active compounds, which were near 3.5% of everything screened. Unless noted, the call rests on the fitted dose curve; in most records, active means well fitted curve in the direction sought with a large enough effect; inconclusive means small, poorly fitted or top-dose-only effect, or another doubt; inactive means no such curve, though single readings can be large; an effect the other way counts as inactive or inconclusive.

SMILES	TRb SRC2 PPI	TexasRed fluor	Tau fibril ThT	Tau fluor counter	JMJD2E inh	Tau fibril FP
CSc1nc(C)cc(OCC(=O)N/N=C/c2ccccc2O)n1	0	0	0	0	25µM	0
Cc1[nH]c2ccccc2c1CCN(Cc1cccnc1)C(=S)Nc1cccc(F)c1	0	0	0	?	0	?
Cc1ccc(OC(=S)Nc2ccc(O)cc2)cc1	?	0	16µM	0	?	?
CC1CC(C)CN(C(=O)CSc2nc(N)cc(=O)[nH]2)C1 (stereo unspecified)	0	0	0	0	0	0
CC1CCC(C(C)C)C2=C1C(C#N)(C#N)C(C#N)(C#N)C(c1ccccc1)N2 (stereo unspecified)	0	0	22µM	?	?	0
N=C1/C(=C\c2coc3ccccc3c2=O)C(=O)N=C2SC(c3ccncc3)=NN12	?	?	13µM	0	0	?
COc1cc([N+](=O)[O-])cc(/C=N/NC(=O)C(C)Nc2ccccc2C)c1O (stereo unspecified)	0	0	?	0	?	0
O=C(NC1CC1)C1=C[C@@H](c2c[nH]c3ccccc23)C[C@@H](OCc2ccc(CO)cc2)O1	0	0	0	0	25µM	0
O=C(O)c1cccc(-n2cccc2/C=C2\SC(=O)N(Cc3ccccc3F)C2=O)c1	0	0	0	0	0	0
c1cc2c3c(cccc3c1)NC1(CCCCC1)N2	0	0	?	?	3.16µM	0
O=C(NNS(=O)(=O)c1ccc(Br)cc1)C1CCCCC1	0	0	0	0	0	0
c1ccc(COC[C@H]2CO2)cc1	0	0	-	-	-	-
O=c1c(O)cc(C2Oc3cc(O)cc(O)c3CC2O)cc2c(C3Oc4cc(O)cc(O)c4CC3O)cc(O)c(O)c12 (stereo unspecified)	0	28µM[quencher]	0.5µM	8.9µM[quencher]	25µM	1µM
O=C1N=C(N2CCOCC2)S/C1=C/c1ccc(-c2ccc(F)cc2)o1	0	0	?	0	0	0
CCOC(=O)C1=C(C)OC(N)=C(C#N)C1c1ccc(C)o1 (stereo unspecified)	0	0	0	0	0	0
COc1ccc(Nc2c3c(nc4ccccc24)CCCC3)cc1OC	0	0	0	0	0	0
CCOc1ccc(C(=O)NC(=S)Nc2ccc(N3CCC(C)CC3)cc2)cc1[N+](=O)[O-]	0	0	?	?	0	0
O=C(N/N=C/C=C\c1ccccc1[N+](=O)[O-])c1ccncc1	0	0	0	0	0	0
CCOc1ccc(C(=O)Nc2ccc3nc(N(CC)CC)cc(C)c3c2)cc1	0	0	?	15.8µM[quencher]	-	0
CN1CCc2c(sc3c2C(=O)NC(c2cn(Cc4ccccc4)c4ccccc24)N3)C1 (stereo unspecified)	0	0	18µM	0	?	?
Cc1ccccc1Cn1c(SCc2ccc(C(=O)NC3CCCC3)cc2)nc2ccncc21	0	0	0	0	-	0
CCN(C(=O)COC(=O)CNC(=O)c1ccc(F)cc1)C1CCS(=O)(=O)C1 (stereo unspecified)	0	0	?	0	0	0
Cc1cc(N2CCN(C)CC2)nc2ccc(NC(=O)Nc3ccccc3Cl)cc12	0	0	14µM	14µM[quencher]	-	?
CCOc1cc(/C=C2\N=C(SCC)SC2=O)cc([N+](=O)[O-])c1OC(C)=O	0	0	4µM	?	0	0
COc1ccc(NC(=O)CSc2nc(-c3cccc(C)c3)[nH]c2-c2ccccc2)cc1OC	0	0	?	8.91µM[quencher]	-	0
SMILES	TRb SRC2 PPI	TexasRed fluor	Tau fibril ThT	Tau fluor counter	JMJD2E inh	Tau fibril FP
O=C(CSc1nc(-c2ccccc2)cc(=O)[nH]1)Nc1ccccc1F	0	0	0	0	-	0
CC1=CN2C(=N)/C(=C/c3ccc(Sc4ccc(C)cc4)o3)C(=O)N=C2S1	0	0	7.9µM	?	0	0
CCOc1cc(C(c2c(C)[nH][nH]c2=O)c2c(C)[nH][nH]c2=O)ccc1OCc1ccc([N+](=O)[O-])cc1	?	0	11µM	?	0	0
CCOC(=O)c1ccccc1NC(=O)NCc1c(-n2cccc2)sc2c1CCCC2	0	0	?	0	-	0
CCOC(=O)c1nn(-c2ccc(F)cc2)c(-c2ccccc2)c1C(=O)c1ccccc1	0	0	0	0	0	0
CCN(CC(=O)Nc1ccccc1OC)CC(=O)Nc1c(Cl)ccc(C)c1Cl	0	0	0	0	0	0
O=C(O)CC(C(=O)O)N1C(=O)/C(=C/C=C/c2ccco2)SC1=S (stereo unspecified)	0	?	12.6µM	0	11.2µM	?
CN(C)c1ccc(CNC(=O)C2COc3ccccc3C2)cc1 (stereo unspecified)	0	0	0	0	-	0
CCOC(=O)C(NC(=O)CC)(N1CCc2ccccc2C1)C(F)(F)F (stereo unspecified)	0	0	22µM	0	0	?
Cc1ccccc1C(=O)Nc1c(C(=O)Nc2cccc(F)c2)oc2ccccc12	0	0	0	0	-	?
CN=C1N[C@H](c2ccccc2)N(c2ccccc2)S1	0	0	20µM	0	7.9µM	32µM
COC(=O)c1[nH]nc(C(=O)OC(C)(C)C)c1-c1ccccc1	0	0	0	0	0	0
Cc1ccc(-c2cc3nccc(-c4cc([N+](=O)[O-])ccc4O)n3n2)cc1	0	45µM[quencher]	?	0	-	0
CCOC(=O)c1c(N)sc2c(OCC)c(Br)ccc12	0	0	?	25µM[quencher]	0	0
N#CC1=C(N)SC(N)=C(C#N)C1c1ccc([N+](=O)[O-])cc1	0	0	20µM	?	0	0
COc1ccc2oc(-c3cccc(NC(=O)c4cc([N+](=O)[O-])ccc4N4CCOCC4)c3)nc2c1	0	0	?	?	-	0
CC(C)(C)c1nn2cnnc2n(/N=C/c2ccccc2)c1=O	0	0	0	0	0	0
COc1cccc(N=Nc2c(=O)[nH]n3c(=O)cc(C)[nH]c23)c1	0	0	16µM	0	0	0
O=C(CSc1nnc(SCc2ccccc2Cl)s1)N/N=C/c1c[nH]c2ccccc12	0	0	0	14.1µM[quencher]	0	?
S=C(Nc1ccccc1)N1CCN(C(=S)Nc2ccccc2)CC1	0	0	0	0	0	0
Cc1ccc(Nc2nc(-c3sc(NC(=O)c4ccco4)nc3C)cs2)cc1	0	0	4µM	?	0	0
COc1cc2ccccc2cc1C(=O)Nc1ccc2oc(-c3cccc(C)c3)nc2c1	?	3.2µM[quencher]	?	0	-	0
Cc1cc2cc(CN3C(=O)c4ccccc4C3=O)ccc2n1C	0	0	0	0	0	0
Cc1nn(-c2ccccc2)c(C)c1/C=N/Nc1nc2ccccc2[nH]1	?	?	0	0	0	0
